# Screening data: PubChem BioAssay, National Center for Advancing Translational Sciences (NCATS)
# HT1080NT lethal: kills 2HG-producing HT-1080-NT fibrosarcoma cells. HT-1080-NT fibrosarcoma viability, CellTiter-Glo ATP luminescence, 48 h. Potency, µM (highest dose often 46.1 µM), inactives show at the top dose activity, negative = less viability, usual class: cytotoxic. 1.6% of 360,000 active. AID 686970;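 further: NT is the 2HG producing partner of a matched IDH1 knockdown line; potency means the concentration at half of the fitted maximal effect; 0% = DMSO-treated cells and -100% = media-only wells without cells; nearly all actives have a fitted effect of over 55% in size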
#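 HT-1080-NT; 750 cells/well; 5% FBS RPMI; 48 h compound, 37 degrees C; CellTiter-Glo luminescence; curve fitting and curve-class assignment.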
# TDP1 cell CPT: DT40-hTDP1 cell growth loss with CPT; chicken DT40 Tdp1-/-;hTDP1 cells + 20 nM CPT, ATP luminescence, 48 h; 12% of 420,000 active; AID 686979; Potency, µM (titrated, usually from 46.2 µM), without a hit: at the top dose activity change, negative = growth inhibition, actives largely listed as inhibitors; further: potency means the concentration at half of the fitted maximal effect; nearly all actives have a fitted effect of over 55% in size
#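 Chicken DT40 Tdp1-/- cells complemented with human TDP1, 400 cells/well, exposed to compounds plus 20 nM camptothecin for at least 48 h at 37 C; viability read as ATP content by CellTiter-Glo luminescence.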
# HT1080 IDH1KD tx: HT-1080 IDH1 knockdown cell toxicity (counter line); HT-1080 IDH1 knockdown viability, ATP luminescence, 48 h; Potency, µM (titrated, usually from 46.1 µM), for the others: at the top dose activity, negative = toxicity, hits mostly cytotoxic; 2% of 360,000 active;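 further: potency means the concentration at half of the fitted maximal effect; 0% = DMSO wells and -100% = cell-free medium wells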
#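 Using the IDH1-knockdown HT-1080 line run in the same batch and compound series as the NT line, viability after 48 h at 37 °C was determined by CellTiter-Glo luminescence and expressed as % activity.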
# TDP1 cell noCPT: qHTS for Inhibitors of human tyrosyl-DNA phosphodiesterase 1 (TDP1): qHTS in cells in absence of CPT. DT40 Tdp1-/- hTDP1 cells, no CPT, ATP luminescence, 48 h. Potency, µM (titrated, usually from 46.2 µM), for the others: at the top dose activity change, negative = growth inhibition, most hits filed as inhibitors. 15% of 420,000 active; further: potency means the concentration at half of the fitted maximal effect; nearly all actives have a fitted effect of over 55% in size
#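 A cellular qHTS used chicken DT40 cells lacking endogenous Tdp1 but carrying stably transfected human TDP1. Compounds were applied without camptothecin, and cell growth kinetics were judged by ATP-dependent luminescence after ≥48 hr.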
# IL-1B inflam inh: inhibitors of inflammasome signaling (IL-1 beta secretion). activity change, % at 57.5 µM. THP-1 LPS/ATP IL-1B secretion, AlphaLISA, 16 h; hits give low values. 4.7% of 360,000 active; in the data active means activity change below about -50%; inconclusive means mostly about -30% to -49%
#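 THP-1 cells pretreated 1 hr with compounds (up to 57.5 uM final), then stimulated with LPS (250 ng/mL final) plus ATP (1.25 mM final); secreted IL-1B measured by AlphaLISA after 16 hr, decreased signal indicating inhibition.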
# ALOX12 inh: ALOX12 (human) lipoxygenase inhibition. Potency, µM (series often up to 108 µM), without a hit: top-dose activity change, negative = inhibition, hits mostly inhibitors. purified 12hLO, xylenol orange hydroperoxide absorbance. 1.1% of 580,000 active. AID 1671190; further: potency means the concentration at half of the fitted maximal effect
# Target sequence (P18054 whole entry, looked up): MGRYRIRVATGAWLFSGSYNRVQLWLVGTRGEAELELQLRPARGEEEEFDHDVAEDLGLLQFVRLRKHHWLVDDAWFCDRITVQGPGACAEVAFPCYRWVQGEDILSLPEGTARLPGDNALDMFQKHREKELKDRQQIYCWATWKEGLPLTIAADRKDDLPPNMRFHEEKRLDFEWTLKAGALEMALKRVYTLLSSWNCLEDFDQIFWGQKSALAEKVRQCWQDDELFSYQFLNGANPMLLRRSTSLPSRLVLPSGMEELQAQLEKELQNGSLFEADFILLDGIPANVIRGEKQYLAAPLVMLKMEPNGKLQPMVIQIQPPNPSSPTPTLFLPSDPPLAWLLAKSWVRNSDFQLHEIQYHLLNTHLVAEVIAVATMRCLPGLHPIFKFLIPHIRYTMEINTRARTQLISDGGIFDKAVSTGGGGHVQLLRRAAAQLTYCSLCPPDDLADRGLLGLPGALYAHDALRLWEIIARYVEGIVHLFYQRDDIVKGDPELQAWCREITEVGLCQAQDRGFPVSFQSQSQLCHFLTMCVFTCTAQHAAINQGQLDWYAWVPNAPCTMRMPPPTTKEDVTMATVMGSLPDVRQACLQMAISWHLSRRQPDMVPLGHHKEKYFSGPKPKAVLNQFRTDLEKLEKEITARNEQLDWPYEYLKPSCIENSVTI
#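 Purified human 12hLO at 150 nM in 25 mM Hepes, 0.01% Triton X-100, pH 7.0, preincubated 15 min at room temperature with compound. Reaction started with 40 uM arachidonic acid, 30 min at room temperature. Hydroperoxide measured by Fe-xylenol orange, 573/405 nm absorbance ratio.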
# The depositor's hits bear a star; ? = inconclusive; / = no result given. Shown is part of a subset that was picked to be rich in hits. Unless noted, the call rests on the fitted dose curve; in most records, active means well fitted curve in the direction sought with a large enough effect; inconclusive means small, poorly fitted or top-dose-only effect, or another doubt; inactive means no such curve, though single readings can be large; an effect the other way counts as inactive or inconclusive. Unless noted, on the % scale 0 is the no-effect control and ±100 the full control effect.
SMILES,HT1080NT lethal,TDP1 cell CPT,HT1080 IDH1KD tx,TDP1 cell noCPT,IL-1B inflam inh,ALOX12 inh
COc1cc(/C=N/NC(=O)c2ccc(Cl)cc2)ccc1OCC(=O)N1CC(C)OC(C)C1 (stereo not given),10.8%,-7.4%,-8.7%,?,-10.4,-3.8%
O=S(=O)(c1ccc(F)cc1)c1snnc1-c1ccccc1,6.51µM*,4.11µM*,?,2.91µM*,-99.9*,8.7%
CC1(C(=O)Nc2ccc(F)c(Cl)c2)Cc2c(-c3ccc(C(N)=O)cc3)ccnc2O1 (stereo not given),?,20.6µM*,20.6µM*,18.4µM*,-79.2*,?
CNCc1ccc(-c2ccc(Br)cc2)o1,/,/,/,/,/,28.2µM*
CC(NC(=O)C12CC3CC(CC(C3)C1)C2)c1cccs1 (stereo not given),/,/,/,/,/,-33.5%
CCN1CCN(CC(=O)NCc2ccc3[nH]c(-c4ccc(F)cc4)c(C)c3c2)CC1,/,/,/,/,/,13.9%
COc1ccccc1N1CCN(CC(=O)Nc2ccccc2C(=O)NC(C)c2ccccc2)CC1 (stereo not given),14.4%,14.6µM*,-2.4%,18.4µM*,-10.1,0.0%
N#Cc1ccc(F)c(CSc2nnc(N)s2)c1,/,/,/,/,/,-9.7%
COCCn1cnnc1CCNC(=O)c1oc2cc(OC)ccc2c1C,/,/,/,/,/,28.9%
N=C1C(c2nc3ccccc3c(=O)[nH]2)=C(O)CN1CCc1ccccc1,27.0%,2.59µM*,16.7%,6.51µM*,-11.9,/
CC(NC(=O)CCc1c[nH]c2ccccc12)c1ccccc1 (stereo not given),12.2%,-19.9%,-5.1%,8.9%,23.8,0.0%
COC(=O)C1=C(C)N(Cc2ccccc2)C(=NCc2ccc3c(c2)OCO3)N[C@H]1c1ccccc1,-8.8%,?,-3.3%,18.4µM*,-56.5*,?
CCn1cc(/C=C(\NC(=O)c2ccc(OC)cc2)C(=O)N2CCOCC2)c2ccccc21,3.3%,-7.5%,-2.8%,22.1%,-3.0,?
Cn1c(Cl)c(C=O)c2cc(C=O)ccc21,/,/,/,/,/,27.1%
O=C(CCc1cccs1)NC1CCCC1,/,/,/,/,/,6.6%
O=C1/C(=C/c2ccc(F)c(Br)c2)CCc2ccccc21,/,/,/,/,/,-0.8%
CC(=O)CC[N+](C)(C)C,-7.5%,13µM*,?,14.6µM*,-96.3*,?
CC(Cc1c[nH]c2ccccc12)C(=O)N(C)Cc1ccccc1 (stereo not given),/,/,/,/,/,-52.2%
CC(Nc1nc(-c2ccc(F)cc2)cs1)c1nc2cc(Cl)c(N3CCCCC3)cc2n1CCOCCO (stereo not given),?,16.4µM*,?,20.6µM*,-75.3*,-10.9%
Nc1c(S(=O)(=O)c2cccs2)c2nc3ccccc3nc2n1/N=C/c1cccc(O)c1,?,13µM*,20.6µM*,?,-79.8*,0.0%
CCOc1ccc2c(n1)CCN(C(=O)c1ccco1)C2,/,/,/,/,/,32.1%
COc1ccccc1N1CCN(C(=O)CSc2ncccc2-c2nc3ccccc3[nH]2)CC1,-20.9%,14.6µM*,-27.8%,?,0.0,-1.1%
C=CCC[C@@H](Cc1ccc(F)cc1)C(=O)OCCNC(=O)[C@@H](CC=C)CC(=O)N[C@@H](CO)Cc1ccccc1,-1.9%,?,-0.6%,-26.3%,-19.2,-0.1%
CC(=O)Oc1ccc(C(=O)Nc2ccc(C3(C#N)CCCC3)cc2)cc1,-15.2%,16.4µM*,?,16.4µM*,-59.4*,0.0%
COc1ccc(-c2nc3c(c(=O)[nH]c(=O)n3Cc3ccccc3)n2Cc2ccccc2)cc1,?,23.1µM*,?,20.6µM*,?,0.0%
O=C(NCc1ccccc1Cl)C1CCCN(c2ncnc3onc(-c4ccc(F)cc4)c23)C1 (stereo not given),/,?,/,16.4µM*,/,5.5%
COc1ccc(N2CCN(C(=O)c3ccc(NS(=O)(=O)c4cccc(F)c4)cc3)CC2)cc1,-6.2%,?,-23.6%,?,-3.6,-25.1%
